PAFAH1B3 FP inh: inhibitors of human PAFAH1B3; inhibition, % at 3.39 µM; recombinant PAFAH1B3, FP-rhodamine probe, fluorescence polarization; hit rate 0.28% among 340,000; Q15102; AID 492972;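 active means inhibition above the screen-wide average of all tested compounds plus 3 SD, cut at about 25% in these data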
pPAFAH FP inh: pPAFAH (human) enzyme inhibition; Q13093; recombinant pPAFAH, FP-rhodamine probe fluorescence polarization; inhibition, % at 3.39 µM; hit rate 1.5% among 330,000; AID 463082;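 active means inhibition above the mean inhibition across the screen plus 3 SD, cut at about 25% in these data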;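 further: inhibitors block binding of the rhodamine activity-based probe so polarization drops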
ATG4B inh: ATG4B (human) cysteine protease inhibition. ATG4B cleavage of LC3-PLA2, NBD-HPC fluorescence, 1 h. Q9Y4P1. hit rate 0.51% among 340,000. AID 504462. inhibition, % at 8.33 µM; in the data active means inhibition above about 40%
PAFAH2 inh: PAFAH2 (human) inhibition | recombinant PAFAH2, FP-rhodamine activity probe, fluorescence polarization | hit rate 0.99% among 340,000 | Q99487 | inhibition, % at 3.39 µM | AID 492956;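 active means inhibition above the mean over all tested compounds plus 3 SD, cut at about 30% in these data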;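 further: inhibitors block probe labeling of enzyme so polarization drops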
DAGLB inh: blocks human DAGLB lipase activity | Q8NCG7 | HEK293T DAGLB membrane lysate, EnzChek fluorogenic substrate | inhibition, % at 5.17 µM | hit rate 0.059% among 340,000 | AID 504411; in the data active means inhibition above about 34%
Target sequence (Q8NCG7 whole entry, looked up): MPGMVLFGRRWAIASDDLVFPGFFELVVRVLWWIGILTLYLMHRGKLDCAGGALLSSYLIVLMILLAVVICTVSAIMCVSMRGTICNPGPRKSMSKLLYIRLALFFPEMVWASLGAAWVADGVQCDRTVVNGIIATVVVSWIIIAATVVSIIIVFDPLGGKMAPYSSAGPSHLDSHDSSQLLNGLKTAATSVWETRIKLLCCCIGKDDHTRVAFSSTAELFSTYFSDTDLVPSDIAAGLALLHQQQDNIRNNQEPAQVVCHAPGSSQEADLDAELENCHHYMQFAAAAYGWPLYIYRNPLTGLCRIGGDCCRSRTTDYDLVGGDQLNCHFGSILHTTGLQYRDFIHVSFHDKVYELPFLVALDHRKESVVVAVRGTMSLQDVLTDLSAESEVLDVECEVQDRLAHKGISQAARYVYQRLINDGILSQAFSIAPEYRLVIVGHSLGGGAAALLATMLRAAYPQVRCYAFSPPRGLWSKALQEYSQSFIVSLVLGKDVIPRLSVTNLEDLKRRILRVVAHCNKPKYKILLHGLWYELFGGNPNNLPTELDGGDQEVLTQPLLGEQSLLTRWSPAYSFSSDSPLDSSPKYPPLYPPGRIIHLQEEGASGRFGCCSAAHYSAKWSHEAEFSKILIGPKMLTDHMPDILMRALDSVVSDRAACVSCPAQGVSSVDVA
PAFAH1B2 inh: PAFAH1B2 (human) inhibition. P68402. recombinant PAFAH1B2, FP-rhodamine activity probe, fluorescence polarization. inhibition, % at 3.39 µM. hit rate 1.2% among 340,000. AID 492953;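 active means inhibition above the mean of all tested compounds plus 3 SD, cut at about 24% in these data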
Large screens that a line does not name were inactive. An excerpt weighted towards active compounds, which were near 3% of everything screened.

COc1ccc(O)c(C(=O)c2cnn(C(=O)c3cccc(N(C)C)c3)c2)c1	none
COc1cc(/C=C2\SC(=O)N(Cc3ccc(Cl)cc3)C2=O)cc([N+](=O)[O-])c1O	PAFAH2 inh 49, PAFAH1B2 inh 39 (no result: pPAFAH FP inh)
O=C(Nc1ccc(N2CCCC2)cc1)c1ccc2ccccc2c1	pPAFAH FP inh 34
O=S(=O)(NCCc1cccs1)c1ccc(Br)cc1	PAFAH1B2 inh 25
CCCCOC(=O)Oc1ccc2c(=O)c(Oc3cccc(C)c3)coc2c1	pPAFAH FP inh 27
Cc1cc2ncn(S(=O)(=O)N3CCCCC3)c2cc1C	PAFAH1B2 inh 25
Cc1cccc(NC(=O)c2cccc(S(=O)(=O)Nc3ccccc3C(=O)O)c2)c1	none
CC(NC(=O)COC(=O)c1cc(Cl)nc(Cl)c1)c1ccccc1 (stereo not drawn)	none
O=C(COC(=O)c1ccc(S(=O)(=O)NCc2ccco2)cc1)NCC1CCCCC1	none
Cc1ccc(C(=O)NC(C#N)=C(Cl)Cl)cc1	none (no result: PAFAH1B3 FP inh, pPAFAH FP inh, PAFAH2 inh, DAGLB inh, PAFAH1B2 inh)
CC(NC(=O)COC(=O)c1ccc([N+](=O)[O-])s1)c1ccccc1 (stereo not drawn)	pPAFAH FP inh 25
CCOC(=O)CSc1nnc(NC(=O)CN2CCN(C=O)CC2)s1	PAFAH1B2 inh 52
Cc1cccnc1NC(=O)c1cccc(S(=O)(=O)N2CCCc3ccccc32)c1	PAFAH1B2 inh 28.8
Cc1ccc(C(=O)NNCC(=O)Nc2ccc(Cl)cc2F)cc1	none
O=C(COC(=O)CSc1ccc([N+](=O)[O-])cc1)NCCc1ccccc1	none
CCOC(=O)c1c(-c2ccc(OC)cc2)oc2ccc(O)cc12	pPAFAH FP inh 31
CCOc1ccccc1-c1c2cc(O)c(=O)cc-2oc2cc(O)c(O)cc12	PAFAH1B3 FP inh 119, PAFAH2 inh 127, PAFAH1B2 inh 112 (no result: pPAFAH FP inh)
Cn1c(=O)c(-c2ccccc2[N+](=O)[O-])c(Cl)c2ccccc21	none
COc1ccccc1N(C(=O)c1csnn1)C(C(=O)NC1CCCC1)c1ccccc1 (stereo not drawn)	none
Cc1cc(=O)oc2c3c(cc(OCC(=O)NCc4ccccc4)c12)OC(C)(C)CC3	pPAFAH FP inh 33
Cc1ccc(C(O)Cn2nc(C)cc2C)cc1 (stereo not drawn)	none
CSC[C@H]1CN(c2ccccc2)C(=O)[C@@H]1CC(=O)Nc1ccc(Br)cc1	none (no result: PAFAH1B3 FP inh, pPAFAH FP inh, ATG4B inh, PAFAH2 inh, PAFAH1B2 inh)
c1ccc2c(c1)Cc1ccccc1O2	none
O=C(CCCCCBr)N1CCC(CC2CC(c3cccc(Br)c3)=NO2)(C(=O)NCC2CCCCC2)CC1 (stereo not drawn)	pPAFAH FP inh 25
COc1ccc(-c2cc(C(F)(F)F)nc(S(C)(=O)=O)n2)cc1	pPAFAH FP inh 29
CCOc1cccc(CNc2ccc(O)cc2)c1OCc1ccc(Cl)cc1	pPAFAH FP inh 32.6
O=C(COC(=O)CNC(=O)c1ccc(Br)cc1)NCCC1=CCCCC1	none
CCN(CC)S(=O)(=O)c1cccc(C(=O)OCC(=O)NC(C)c2ccccc2)c1 (stereo not drawn)	pPAFAH FP inh 27, PAFAH2 inh 45
COc1cc(/C=N/N2C(=O)CSC2=S)ccc1O	none
Nc1cc(S(=O)(=O)C(F)(F)F)ccc1C(=O)O	none
O=C(O)Cn1c(=O)c2c3c(sc2n(Cc2ccccc2F)c1=O)CCCC3	none
CCOC(=O)c1c(N)sc2c1CCSC2	none
CCc1ccccc1N1CSC2=C(C#N)C(c3cc(OC)c(OC)cc3OC)CC(=O)N2C1 (stereo not drawn)	pPAFAH FP inh 25
CN(Cc1ccccc1)C(=O)c1nc[nH]c1C(=O)N(C)Cc1ccccc1	none
O=S(=O)(c1c(F)cccc1F)N(CCc1ccc(F)cc1)C[C@@H](O)COCc1ccccc1	none (no result: pPAFAH FP inh)
CCC[C@H]1COCCS(=O)(=O)N1Cc1ccc(Br)cc1	none (no result: PAFAH1B3 FP inh, ATG4B inh, PAFAH2 inh, DAGLB inh, PAFAH1B2 inh)
O=C(COC(=O)CSc1ccc(F)cc1)NCCCc1ccccc1	PAFAH1B2 inh 29.2
COc1cccc(N2CC(C(=O)Nc3ccc(C(=O)OC(C)C)cc3)CC2=O)c1 (stereo not drawn)	pPAFAH FP inh 25
NC(=O)c1ccc(N=C2C(=O)Nc3ccc([N+](=O)[O-])cc32)cc1	PAFAH1B3 FP inh 56.3
COc1ccc(-c2ccc(/C=N/NC(=O)Cc3nnc(N)s3)o2)cc1Cl	none (no result: PAFAH1B3 FP inh, PAFAH2 inh, DAGLB inh, PAFAH1B2 inh)
NS(=O)(=O)c1ccc(NC(=O)COC(=O)c2ccc([N+](=O)[O-])s2)cc1	PAFAH1B3 FP inh 30, pPAFAH FP inh 33, PAFAH2 inh 43
CC(C)CC(=NNC(=O)c1ccncc1)c1cc(Cl)ccc1O	PAFAH1B2 inh 29 (no result: pPAFAH FP inh)
Cc1ccc(S(=O)(=O)NNC(=O)CCC(=O)Nc2ccc(C)cc2C)cc1	none
CCOC(=O)c1c(NC(=O)COC(=O)CC(NC(C)=O)c2ccccc2)sc(C(=O)NC)c1C (stereo not drawn)	none
CCOC(=O)C1CCN(C(=O)c2cc3cc4cc(OC)ccc4nc3o2)CC1	pPAFAH FP inh 29.1
O=C1CN(C(=O)COC(=O)c2cccs2)c2ccccc2N1	none
O=C(NC(=S)Nc1ccc(F)c(Cl)c1)C1CC1	none
O=C(O)CCC(=O)N1CCc2cc(S(=O)(=O)NCc3ccc(Cl)cc3)ccc21	none
O=C(NCC(=O)N1CC=C(c2ccccc2)CC1)c1ccco1	none
CC(=O)c1ccc(NC(=O)NC2CCCc3ccccc32)cc1 (stereo not drawn)	none
N#CCC(=O)NN=C1CCCCCCCCCCC1	PAFAH1B2 inh 26
COc1ccc(C2=NN(C(=O)c3ccco3)C(c3cccs3)C2)cc1OC (stereo not drawn)	none (no result: PAFAH1B3 FP inh, pPAFAH FP inh, ATG4B inh, PAFAH2 inh, PAFAH1B2 inh)
CC(NCc1ccc(OCc2ccc(Cl)cc2)cc1)C(O)c1ccccc1 (stereo not drawn)	PAFAH1B2 inh 64
CC1CCN(C(=O)Cn2c3ccc(F)cc3c3nc4n(c(=O)c32)CCCS4)CC1	none
COc1ccc(-c2cc(C(=O)N/N=C/c3cccnc3)c3cc(C)cc(C)c3n2)cc1	none (no result: pPAFAH FP inh)
N#CCC(=O)Nc1sc2c(c1C(N)=O)CCCC2	pPAFAH FP inh 32.7
O=C(O)CN1C(=O)/C(=C\c2cccc(OCc3ccc(Cl)cc3Cl)c2)SC1=S	PAFAH1B2 inh 25.5 (no result: pPAFAH FP inh)
O=S(=O)(Nc1nc(-c2ccccc2)cs1)c1cc(Cl)ccc1Cl	pPAFAH FP inh 28
CC1CCCCN1C(=O)COC(=O)C1CCN(S(=O)(=O)c2c(Cl)cccc2Cl)CC1 (stereo not drawn)	none
Nc1nc(SCC(=O)C23CC4CC(CC(C4)C2)C3)n[nH]1	PAFAH1B2 inh 27
Cc1[nH]n(-c2ncc(-c3ccccc3)s2)c(=O)c1C(c1ccc(Br)cc1)C(C#N)C#N (stereo not drawn)	pPAFAH FP inh 27
Cc1cc(C)cc(Oc2ccc(NC(=O)C3CC=CCC3C(=O)O)cc2)c1 (stereo not drawn)	none
CC(C)(C)NC(=O)NC(=O)CN1c2cccc3cccc(c23)S1(=O)=O	none
Cc1ccc(SCCC(=O)OCC(=O)Nc2ccc(S(N)(=O)=O)cc2)cc1	PAFAH1B2 inh 24

Screening data (PubChem)
